Reference: ChEMBL document CHEMBL4513216, “Probing the Open Global Health Chemical Diversity Library for Multistage-Active Starting Points for Next-Generation Antimalarials” (ACS Infect Dis, 2020)
In all, about 69,000 compounds went through this assay and about 8,600 (12%) showed an effect of 50% or more. The sample holds strong results, similar compounds and a random draw of the others, so the mix is not that of the screen.

What follows are molecules tested on Plasmodium berghei (assay: Screen against P. berghei liver stage (PbLuc), transformed with Luciferase, at 10uM). Details: tested at 10 uM.
Type: functional, HepG2

| Structure (SMILES) | INHIBITION |
| --- | --- |
| CN(CC(O)C(F)(F)F)C(=O)Nc1cccc(C(F)F)c1 (stereo not drawn) | 40.7% |
| Cc1ccccc1S(=O)(=O)N(C)[C@@H]1CC[C@@H](n2ccnc2C)[C@@H]1O | 38.15% |
| NCC1Cc2cc(Oc3cc(F)c(CN4CCCC4)c(F)c3)ccc2O1 (stereo not drawn) | 74% |
| CCCn1cc(S(=O)(=O)N[C@H]2CN(CCO)C[C@@H]2C2CC2)cn1 | 92.1% |
| COc1ccc(NC(=O)NC(C)Cc2ccco2)cn1 (stereo not drawn) | -41.2% |
| Cc1ccsc1CNC(=O)c1ccc(N2CCOC2=O)cc1 | 56.8% |
| COCCC(=O)N1CCC2(CCN(Cc3cccc(F)c3)CC2)CC1 | 45.1% |
| CCC(=O)NC1CCCN(c2cncc(OCc3ccccc3)n2)C1 (stereo not drawn) | 1.56% |
| c1coc(-c2noc(CN3CCCCC3Cn3cncn3)n2)c1 (stereo not drawn) | 17.4% |
| CCN(Cc1cccc(C)c1)Cc1nc2c(cnn2C)c(=O)[nH]1 | 49.1% |
| CN1CCCN(C(=O)c2cnsn2)c2cc(F)ccc21 | 7.77% |
| Cc1cccc(CN2CC[C@H]3O[C@H](C(=O)Nc4cnccn4)CC[C@H]32)n1 | 34.3% |
| CCCS(=O)(=O)NCC(C)(O)c1ccsc1 (stereo not drawn) | 20.9% |
| COc1nc2c(cc1C(=O)NCc1noc(Cc3cccs3)n1)CCC2 | 24.7% |
| Cc1cc(C)c(C(=O)N[C@H](C(N)=O)c2ccccc2)c(=O)[nH]1 | -31.4% |
| Cc1ccc(C(=O)N2CCC3(CC2)CC(N2CCCC2)C3)cc1 | 39.9% |
| COc1cccc2c(=O)n(C3CCNCC3)cnc12 | 57.3% |
| CC(C)n1nc(CN(C)C)c2c1CN(C(=O)CC1CC1)CC2 | 61.5% |
| Cc1cc(C)n(CCCN(C)Cc2cn[nH]c2-c2ccc(F)cc2)n1 | 14% |
| COc1ccc(CN2CCC(c3cc(O)nc(C)n3)C2)c(F)c1 (stereo not drawn) | 21.9% |
| O=C(Cc1ccsc1)N1CCOC(c2nc(-c3ncccn3)no2)C1 (stereo not drawn) | 21.9% |
| CC(O)CN1CCN(C(=O)c2sccc2C2CC2)CC1 (stereo not drawn) | -1.14% |
| O=C(c1ccco1)N1CCOCC2(C1)CN(c1cccnc1)C(=O)CO2 (stereo not drawn) | 3.58% |

| Structure (SMILES) | INHIBITION |
| --- | --- |
| CSc1[nH]nc(NC(=O)c2ccncc2)c1C#N | 48.8% |
| CCn1c(C)nnc1CN(C)C1CCN(CCS(=O)(=O)CC)C1 (stereo not drawn) | -49.5% |
| N[C@H]1CN(C(=O)c2ccccc2Oc2ccccc2)C[C@@H]1C1CC1 | 31.2% |
| CC(C)C1CN(C(=O)c2cc(=O)[nH]c(=O)[nH]2)CCCN1CC1CC1 (stereo not drawn) | 74.8% |
| Cc1cnc(CC2COCCN(C(=O)c3cncs3)C2)cn1 (stereo not drawn) | 21.5% |
| CCS(=O)(=O)N1CCC2(CCCN(Cc3ccc(F)c(F)c3)C2=O)C1 (stereo not drawn) | 39.4% |
| CC(C(=O)NCCOc1ccc2c(c1)CCC2)n1cncn1 (stereo not drawn) | -81.3% |
| Cc1nnc2n1CCN(Cc1ncc(-c3ccc(F)cc3)o1)C2 | 46.1% |
| CCCc1ccc(OCCNCc2ccco2)c(OC)c1 | 1.71% |
| O=S(=O)(Cc1ccccc1)c1nnc(N2CCOCC2)s1 | 0% |
| O=C(NCC1(COc2cnccn2)C[C@@H](O)[C@@H](O)C1)C1CCCC1 (stereo partly drawn) | -15.7% |
| CSc1ccccc1NC(=O)C1CN(C(=O)c2ccc3c(c2)OCO3)C1 | 12.7% |
| CCCc1nc(NCCOC)c2c(n1)c(C)nn2CC | 17% |
| Cn1cc(C2COC3(CCN(C(=O)Cc4ccccc4)CC3)C2)cn1 (stereo not drawn) | 48.4% |
| Cc1ccc(CN(C)C(=O)CN2CCCCC2Cn2cncn2)cc1 (stereo not drawn) | 74.2% |
| CC(=O)N1CCCC(c2ccc(Cc3ccccc3)cn2)C1 (stereo not drawn) | 37.6% |
| CN(Cc1cccnc1)C(=O)NC1CCN(Cc2ccccn2)CC1 | 16.8% |
| CCOC(=O)N1CCN(c2nc(NC3CC3)c3ccccc3n2)CC1 | 52.3% |
| Cc1cc(C)n(CC2CN(Cc3ccc4c(c3)OCCO4)CCO2)n1 (stereo not drawn) | 14.3% |
| CCc1ncc2c(n1)CN(Cc1cccc(OCC(N)=O)c1)CC2 | 0.914% |
| CC1c2ncc(CN3CCN(C)CC3)n2CCN1Cc1cccnc1 (stereo not drawn) | 34.8% |
| Cc1ccc(CC(=O)N2CCCC2Cn2nc(C)cc2C)cn1 (stereo not drawn) | 33.7% |
| Cc1cccc(Cn2c(=O)[nH]c3csnc3c2=O)c1 | 12.8% |

| Structure (SMILES) | INHIBITION |
| --- | --- |
| CCCc1nc(NCCCn2ccnc2)c2c(n1)c(C)nn2CC | 17.7% |
| CN(CC(=O)N1CCCCC1Cn1cccn1)Cc1ccccc1 (stereo not drawn) | 23.5% |
| CCCc1cc(=O)[nH]c(-n2nc(-c3cccs3)cc2N)n1 | 83.8% |
| CCCc1cc(C(=O)Nc2nc(SC)ns2)n(C)n1 | -106.9% |
| Cc1nc(CN2CCN(C(=O)c3scnc3C)CC2)cs1 | -17.1% |
| CCOCCCNC(=O)c1nn(CC)cc1Br | 1.86% |
| COc1cccc(CN2C[C@@H]3COC[C@]3(CN3CCOCC3)C2)c1 | 29.9% |
| Cc1cc(O)c(OCC(=O)/N=c2\[nH]cc(C)s2)cn1 | -48.2% |
| O=C1Nc2ccccc2CN(CC2CC2)C12CCNC2 (stereo not drawn) | 46.6% |
| Cc1ccc2nc(C3CCN(CC(C)C)CC3)nc(O)c2c1 | -8.07% |
| COc1c(C2CCCN2CC(=O)Nc2cc(C)on2)c(C)nn1C (stereo not drawn) | -102% |
| NCCc1n[nH]c(=O)n1-c1cccc2ccccc12 | 30% |
| CNS(=O)(=O)c1cccc(CNc2nccc(C(F)(F)F)n2)c1 | 71.3% |
| Cc1nnc2ccc(N3CCN(CCc4ccccn4)CC3)nn12 | -57.4% |
| CC(C)CC(=O)NC1CC2(CCN(CCF)CC2)Oc2ccccc21 (stereo not drawn) | 34.6% |
| Cc1ccccc1-c1noc(-c2ccc(N(C)C3CCOCC3)nc2)n1 | 83.2% |
| O=C(c1ccccc1)N1Cc2nccn2CC(Cn2ncccc2=O)C1 (stereo not drawn) | 11.5% |
| O=C(c1cccnc1N1CCOCC1)N1CCCC(n2cncn2)C1 (stereo not drawn) | 36.1% |
| COc1ccc(-c2n[nH]c(C)c2CC(=O)NCCN2CCOCC2)cc1 | 29.3% |
| COCC(=O)N1CCC2(CCC2NC(=O)c2ccn(C)c2)CC1 (stereo not drawn) | 41.6% |
| Cn1cc(C2CN(C(=O)Cc3coc(-c4ccccc4)n3)CCO2)cn1 (stereo not drawn) | 53.9% |
| CCn1c(NCc2ccccn2)nc2c(C)nn(C)c2c1=O | 18.4% |
